# Assay results reported in the supplement of paper PMC9262897, “Low-cost anti-mycobacterial drug discovery using engineered E. coli” (Nature Communications, 2022).
# Where a name gives a salt, the structure may show the parent alone. ± gives the standard deviation of the averaged measurements.
# Assays:
# Assay in all cases: growth (OD600 after 10 h); higher = more growth (less inhibition)
# [1] = system: E. coli TESEC Alr+ wild-type control; conditions: compound 0.1 mM; raw OD600 reference: median of DMSO wells 0.241, cell-free background 0.041
# Experimental: (§1)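 TESEC Mtb Alr E. coli, or the Alr+ wild-type control, in 384-well plates with Prestwick library compounds at 0.1 mM and 1% DMSO, across arabinose induction levels of 1E3 to 1E7 nM. Growth is read as OD600 after 10 h at 37 °C in triplicate biological replicates.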
# E. coli TESEC Mtb Alr [2] = conditions: compound 0.1 mM
# Experimental: as §1
# E. coli TESEC Mtb Asd = conditions: compound 0.1 mM
# Experimental: (§2)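 TESEC E. coli strains in which the native enzyme is deleted and replaced by arabinose-inducible Mtb Asd, DapB, CysH or TrpD, each grown in its selective medium. Strains were screened against the Prestwick library at 0.1 mM and 1% DMSO in 384-well format at low and high arabinose induction. Growth is read as OD600 after 10 h in triplicate.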
# E. coli TESEC Mtb DapB = conditions: compound 0.1 mM
# Experimental: as §2
# [3] = system: E. coli TESEC Alr+ wild-type control; conditions: compound 0.1 mM; raw OD600 reference: median of DMSO wells 0.49, cell-free background 0.052
# Experimental: (§3)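 TESEC Mtb Alr E. coli (ΔaraC ΔtolC ΔentC Δalr ΔdadX, arabinose-inducible Mtb Alr) or the Alr+ wild-type control strain, grown in defined M9-fructose medium without D-alanine in 96-well plates with Prestwick library compounds at 0.1 mM and 1% DMSO. Low Alr induction is 0.1 µM arabinose and high induction is 10 mM arabinose.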
# E. coli TESEC Mtb Alr [4] = conditions: compound 0.1 mM; remark: listed apart in the source
# Experimental: as §3
# [5] = arabinose 1000 nM, raw OD600 reference: median of DMSO wells 0.294, cell-free background 0.041
# [6] = arabinose 10000 nM, raw OD600 reference: median of DMSO wells 0.264, cell-free background 0.041
# [7] = arabinose 100000 nM, raw OD600 reference: median of DMSO wells 0.201, cell-free background 0.041
# [8] = arabinose 1000000 nM, raw OD600 reference: median of DMSO wells 0.193, cell-free background 0.041
# [9] = arabinose 10000000 nM, raw OD600 reference: median of DMSO wells 0.146, cell-free background 0.041
# [10] = arabinose induction (level): High, raw OD600 reference: median of DMSO wells 0.331, cell-free background 0.041
# [11] = arabinose induction (level): Low, raw OD600 reference: median of DMSO wells 0.417, cell-free background 0.041
# [12] = arabinose induction (level): High, raw OD600 reference: median of DMSO wells […], cell-free background 0.041
# [13] = arabinose induction (level): Low, raw OD600 reference: median of DMSO wells 0.227, cell-free background 0.041
# [14] = arabinose 100 nM, raw OD600 reference: median of DMSO wells 0.413, cell-free background 0.052
# [15] = arabinose 10000000 nM, raw OD600 reference: median of DMSO wells […], cell-free background 0.052
Structure (SMILES),growth [1],growth (E. coli TESEC Mtb Alr [2]; [5]),growth (E. coli TESEC Mtb Alr [2]; [6]),growth (E. coli TESEC Mtb Alr [2]; [7]),growth (E. coli TESEC Mtb Alr [2]; [8]),growth (E. coli TESEC Mtb Alr [2]; [9]),growth (E. coli TESEC Mtb Asd; [10]),growth (E. coli TESEC Mtb Asd; [11]),growth (E. coli TESEC Mtb DapB; [12]),growth (E. coli TESEC Mtb DapB; [13]),growth [3],growth (E. coli TESEC Mtb Alr [4]; [14]),growth (E. coli TESEC Mtb Alr [4]; [15])
CCOC(=O)N1CCC(=C2c3ccc(Cl)cc3CCc3cccnc32)CC1 [Loratadine],0.146 ± 0.0043,0.17 ± 0.0039,0.205 ± 0.0047,0.173 ± 0.0098,0.0897 ± 0.0023,0.103 ± 0.0051,0.175 ± 0.01,0.246 ± 0.023,0.195 ± 0.0081,0.179 ± 0.0076,0.402 ± 0.0043,0.391 ± 0.0066,0.0517 ± 0.00062
COc1cccc2c1C(=O)c1c(O)c3c(c(O)c1C2=O)C[C@@](O)(C(=O)CO)C[C@@H]3O[C@H]1C[C@H](N)[C@@H](O)[C@H](C)O1 [Epirubicin hydrochloride],0.04433 ± 0.00032,0.0453 ± 0.0011,0.04623 ± 0.00032,0.0469 ± 0.0005,0.0457 ± 0.00068,0.0453 ± 0.0005,0.068 ± 0.0071,0.0576 ± 0.0035,0.0567 ± 0.0034,0.0562 ± 0.0015,0.0592 ± 0.0032,0.0587 ± 0.0013,0.0582 ± 0.00053
CN(C)CCC(c1ccccc1)c1ccccn1 (configuration not stated) [Pheniramine maleate],0.241 ± 0.014,0.289 ± 0.0087,0.242 ± 0.0091,0.191 ± 0.0028,0.162 ± 0.0033,0.14 ± 0.0047,0.248 ± 0.064,0.408 ± 0.014,0.201 ± 0.022,0.213 ± 0.019,0.455 ± 0.059,0.41 ± 0.006,0.345 ± 0.015
Cc1cccc(C)c1NC(=O)C1CCCCN1C (configuration not stated) [Mepivacaine hydrochloride],0.233 ± 0.012,0.2802 ± 0.0024,0.273 ± 0.0048,0.199 ± 0.026,0.225 ± 0.013,0.136 ± 0.0053,0.366 ± 0.042,0.367 ± 0.045,0.203 ± 0.013,0.216 ± 0.024,0.46 ± 0.038,0.41 ± 0.011,0.365 ± 0.0059
CN(c1nccc(=O)[nH]1)C1CCN(c2nc3ccccc3n2Cc2ccc(F)cc2)CC1 [Mizolastine],0.18 ± 0.016,0.221 ± 0.011,0.172 ± 0.0085,0.215 ± 0.01,0.0813 ± 0.0018,0.1409 ± 0.0014,0.177 ± 0.0092,0.293 ± 0.036,0.2 ± 0.039,0.174 ± 0.012,0.426 ± 0.018,0.406 ± 0.0081,0.162 ± 0.026
O=c1[nH]c(=O)n(C2CCCO2)cc1F (configuration not stated) [Tegafur],0.2441 ± 0.0016,0.284 ± 0.0093,0.2613 ± 0.001,0.208 ± 0.0031,0.224 ± 0.013,0.135 ± 0.0053,0.366 ± 0.03,0.359 ± 0.091,0.2018 ± 0.0016,0.23 ± 0.032,0.586 ± 0.12,0.407 ± 0.011,0.346 ± 0.011
CNCCCC12CCC(c3ccccc31)c1ccccc12 [Maprotiline hydrochloride],0.269 ± 0.0086,0.256 ± 0.016,0.276 ± 0.0088,0.246 ± 0.032,0.134 ± 0.0037,0.169 ± 0.0019,0.197 ± 0.0097,0.164 ± 0.016,0.1849 ± 0.0011,0.211 ± 0.011,0.589 ± 0.072,0.41 ± 0.0086,0.28 ± 0.013
"CC(O)(P(=O)(O)O)P(=O)(O)O [Etidronic acid, disodium salt]",0.261 ± 0.021,0.331 ± 0.0087,0.275 ± 0.0062,0.20943 ± 0.00012,0.184 ± 0.0041,0.159 ± 0.003,0.474 ± 0.015,0.426 ± 0.068,0.216 ± 0.003,0.26 ± 0.015,0.578 ± 0.046,0.415 ± 0.021,0.261 ± 0.056
CC(NCCc1ccc(O)cc1)C(O)c1ccc(O)cc1 (configuration not stated) [Ritodrine hydrochloride],0.234 ± 0.0026,0.313 ± 0.011,0.2537 ± 0.0014,0.21 ± 0.032,0.176 ± 0.0022,0.144 ± 0.0063,0.251 ± 0.027,0.348 ± 0.055,0.179 ± 0.0043,0.185 ± 0.01,0.56 ± 0.074,0.408 ± 0.0081,0.36 ± 0.019
"CN1CCc2c(c3ccccc3n2Cc2ccccc2)C1 [Mebhydroline 1,5-naphtalenedisulfonate]",0.175 ± 0.0028,0.218 ± 0.0081,0.267 ± 0.012,0.199 ± 0.02,0.133 ± 0.0032,0.157 ± 0.005,0.179 ± 0.014,0.278 ± 0.055,0.187 ± 0.017,0.207 ± 0.0028,0.4471 ± 0.0035,0.404 ± 0.0065,0.261 ± 0.034
CCOCCn1c(N2CCCN(C)CC2)nc2ccccc21 [Emedastine],0.223 ± 0.007,0.288 ± 0.0092,0.25 ± 0.0071,0.211 ± 0.052,0.164 ± 0.0048,0.135 ± 0.004,0.291 ± 0.075,0.328 ± 0.058,0.205 ± 0.018,0.211 ± 0.019,0.514 ± 0.081,0.415 ± 0.012,0.337 ± 0.013
COc1cc(-c2ccc(=O)[nH]n2)ccc1OC(F)F [Zardaverine],0.14 ± 0.0036,0.173 ± 0.0042,0.188 ± 0.013,0.17 ± 0.021,0.171 ± 0.0067,0.147 ± 0.0091,0.211 ± 0.014,0.162 ± 0.014,0.16 ± 0.012,0.176 ± 0.018,0.442 ± 0.044,0.401 ± 0.0082,0.35 ± 0.011
CC(Oc1ccccc1)C(=O)N[C@@H]1C(=O)N2[C@@H]1SC(C)(C)[C@@H]2C(=O)O (some centres not stated) [Phenethicillin potassium salt],0.267 ± 0.018,0.311 ± 0.019,0.266 ± 0.0071,0.223 ± 0.018,0.19 ± 0.006,0.139 ± 0.0076,0.306 ± 0.05,0.438 ± 0.011,0.226 ± 0.0034,0.249 ± 0.02,0.482 ± 0.075,0.398 ± 0.0069,0.367 ± 0.0061
CC(C)(C)CC(C)(C)c1ccc(OCOCCOCCO)c(Cc2cc(C(C)(C)CC(C)(C)C)cc(Cc3cc(C(C)(C)CC(C)(C)C)ccc3OCOCCOCCO)c2OCOCCOCCO)c1 [Tyloxapol],0.341 ± 0.018,0.323 ± 0.0088,0.256 ± 0.0056,0.455 ± 0.027,0.171 ± 0.0031,0.261 ± 0.032,0.475 ± 0.018,0.509 ± 0.0063,0.217 ± 0.018,0.261 ± 0.033,0.4593 ± 0.0043,0.418 ± 0.016,0.4093 ± 0.0033
